A short description of test [1]: qHTS assay to identify small molecule agonists of the hypoxia (HIF-1) signaling pathway - cell viability counter screen (AID 1224844; calls by dose curve; further: nearly all actives have a fitted effect of over 50% in size; further: potency means the concentration at half of the fitted maximal effect). The method, boiled down: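 Cytotoxicity was measured in parallel with the HRE-driven beta-lactamase readout: after 17 hrs of compound exposure at 37C, HRE-bla ME-180 cells received CellTiter-Glo and luminescence was recorded 30 min later.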

A short description of test [2]: qHTS assay to identify small molecule agonists of H2AX (AID 1224845; active means well fitted activation curve with a large enough effect in the signal ratio in the repeat runs, not every such curve was filed as active; the % refers to the signal ratio; further: potency means the concentration at half of the fitted maximal effect). The procedure, abridged:
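Phospho-H2AX Ser139 measured by HTRF (ex 320 nm; em 665 and 620 nm) after 24 hr antibody incubation. Compounds, 15 concentrations, 0.76% DMSO, were applied to CHO-K1 cells for 3hr at 37C before lysis.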
(In general: In qHTS, concentration-response curves come from the screen itself.)

A short description of test [3]: qHTS RealTime-Glo MT Cell Viability Assay in HepG2 cells - 24 hour (AID 1224867). Further: nearly all actives have a fitted effect of over 50% in size. Further: potency means the concentration at half of the fitted maximal effect. The method, boiled down: (§1)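 Real-time, nonlytic viability: 600 HepG2 cells/well mixed with NanoLuc enzyme plus prosubstrate; 5 h settle, compound (DMSO) added by pintool; luminescence monitored over 40 h at 37 C.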
Test [4] in a line: qHTS RealTime-Glo MT Cell Viability Assay in HEK293 cells - 32 hour (AID 1224868). Further: nearly all actives have a fitted effect of over 50% in size. Further: potency means the concentration at half of the fitted maximal effect. The procedure, abridged:
(§2)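 Cells + reagent dispensed (600 cells/well, HEK293) → 5 h at 37 C/5% CO2 → 23 nL compound in DMSO pinned → 40 h at 37 C → luminescence read at 0, 8, 16, 24, 32, 40 h.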

Test [5] is described as follows: A CellTox Green Cytotoxicity Assay to monitor cytotoxicity in HEK293 cells - 0 hour (AID 1224869). Further: nearly all actives have a fitted effect of over 50% in size. The procedure, abridged:
(§3)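 Cells (HEK293, 600/well) and dye reagent are dispensed together. After 5 h at 37 C, 23 nL compound is pinned in. Plates stay at 37 C for 40 h with fluorescence read at 0h, 8h, 16h, 24h, 32h and 40h.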

The nature of test [6]: qHTS RealTime-Glo MT Cell Viability Assay in HepG2 cells - 40 hour (AID 1224870). Further: nearly all actives have a fitted effect of over 50% in size. Further: potency means the concentration at half of the fitted maximal effect. The procedure, abridged: (§4)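 Real-time viability: cells seeded at 600 per well together with NanoLuc and cell-permeant prosubstrate, compounds added after 5 h incubation. Luminescence tracked at 0, 8, 16, 24, 32 and 40 h of exposure.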
The nature of test [7]: A CellTox Green Cytotoxicity Assay to monitor cytotoxicity in HEK293 cells - 40 hour (AID 1224871). Further: nearly all actives have a fitted effect of over 45% in size. Further: potency means the concentration at half of the fitted maximal effect. The procedure, abridged:
as §3

Test [8] is described as follows: qHTS RealTime-Glo MT Cell Viability Assay in HEK293 cells - 16 hour (AID 1224872). Further: nearly all actives have a fitted effect of over 50% in size. Further: potency means the concentration at half of the fitted maximal effect. The method, boiled down: as §2
Test [9] is described as follows: qHTS RealTime-Glo MT Cell Viability Assay in HepG2 cells - 8 hour (AID 1224873). Further: nearly all actives have a fitted effect of over 55% in size. Further: potency means the concentration at half of the fitted maximal effect. The procedure, abridged: as §4
Test [10] is described as follows: qHTS RealTime-Glo MT Cell Viability Assay in HEK293 cells - 40 hour (AID 1224874). Further: nearly all actives have a fitted effect of over 50% in size. Further: potency means the concentration at half of the fitted maximal effect. The note with it: RealTime-Glo luminescence; max response: stronger effect = lower value. The procedure, abridged: (§5)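 Real-time viability in HEK293: signal arises when living cells convert a prosubstrate for NanoLuc in the medium, so luminescence tracks viable cell number. Compound (23 nL, DMSO) added 5 h post-seeding; kinetic reads at 0–40 h, 37 C.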

A short description of test [11]: A CellTox Green Cytotoxicity Assay to monitor cytotoxicity in HEK293 cells - 24 hour (AID 1224875). Further: nearly all actives have a fitted effect of over 45% in size. Further: potency means the concentration at half of the fitted maximal effect. The procedure, abridged:
as §3

A short description of test [12]: A CellTox Green Cytotoxicity Assay to monitor cytotoxicity in HepG2 cells - 16 hour (AID 1224876). Further: nearly all actives have a fitted effect of over 45% in size. Further: potency means the concentration at half of the fitted maximal effect. The procedure, abridged: (§6)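 Cells and non-lytic dye reagent are dispensed together (600 HepG2 cells/well) and incubated 5 h before DMSO compound transfer. Kinetic fluorescence is then recorded in the same wells during 40 h at 37 C.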
Test [13] in a line: qHTS RealTime-Glo MT Cell Viability Assay in HepG2 cells - 32 hour (AID 1224877). Further: nearly all actives have a fitted effect of over 55% in size. Further: potency means the concentration at half of the fitted maximal effect. The procedure, abridged:
as §1

The nature of test [14]: A CellTox Green Cytotoxicity Assay to monitor cytotoxicity in HepG2 cells - 24 hour (AID 1224878). Further: nearly all actives have a fitted effect of over 45% in size. Further: potency means the concentration at half of the fitted maximal effect. The method, boiled down:
as §6

A short description of test [15]: A CellTox Green Cytotoxicity Assay to monitor cytotoxicity in HepG2 cells - 40 hour (AID 1224879). Further: nearly all actives have a fitted effect of over 40% in size. Further: potency means the concentration at half of the fitted maximal effect. The method, boiled down: as §6
Test [16] in a line: qHTS RealTime-Glo MT Cell Viability Assay in HEK293 cells - 0 hour (AID 1224880). The method, boiled down: as §5
The nature of test [17]: qHTS assay to identify small molecule agonists of H2AX - cell viability counter screen (AID 1224847; calls by dose curve; further: nearly all actives have a fitted effect of over 30% in size; further: potency means the concentration at half of the fitted maximal effect). The procedure, abridged: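 Quantitative HTS viability measurement: CHO-K1 wild-type cells in serum (10% FBS) medium, short 3 hr drug exposure at 37C with 0.76% DMSO, CellTiter-Glo luminescent detection.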
Test [18] is described as follows: qHTS assay to identify small molecule antagonists of the estrogen related receptor (ERR) signaling pathway from Tox21 library (AID 1224848). Further: nearly all actives have a fitted effect of over 50% in size. Further: potency means the concentration at half of the fitted maximal effect. The procedure, abridged: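 ERR cell line, 2,000 cells/well. 6 h settle, then compound (DMSO) added; 18 h at 37 C; ONE-Glo luminescence after 30 min RT.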
The nature of test [19]: qHTS assay to identify small molecule agonists of the estrogen related receptor (ERR) signaling pathway from Tox21 library (AID 1224849; calls by dose curve; further: nearly all actives have a fitted effect of over 15% in size). The conditions noted are these: ERR reporter cell line, ONE-Glo luciferase, 18 h. The procedure, abridged: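 Cells carrying the ERR reporter were plated and allowed to settle for 6 h, exposed to library compounds for 18 h at 37 C, then lysed with ONE-Glo and luminescence measured.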

Test [20] can be described thus: qHTS assay to identify small molecule agonists of the hypoxia (HIF-1) signaling pathway (AID 1224846; active means well fitted activation curve with a large enough effect in the signal ratio in the repeat runs, not every such curve was filed as active; the % refers to the signal ratio). The method, boiled down: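 Compounds from the Tox21 10K library, dissolved in DMSO, are tested for induction of a hypoxia response element–controlled beta-lactamase reporter in ME-180 cells. Exposure lasts 17 hrs at 37C after a 5 hr settling period, followed by CCF4-AM FRET substrate.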

Where [21] appears, read: at 92.4 µM (top of the series) unless noted.

Several values for one entry are separate records, joined by “and”; a condition that tells them apart may be missing. Equal entries are not always repeated. Records with an inconclusive call do not appear. Where a structure was tested more than once in an assay, its records may differ in their call. Activity calls are given as the source filed them. Unless noted, the call rests on the fitted dose curve; in most records, active means well fitted curve in the direction sought with a large enough effect in the repeat runs; inconclusive means weak or mixed curves; inactive means no such curve, though single readings can be large; an effect the other way counts as inactive or inconclusive.
On the % scale 0 is the no-effect control and ±100 the full control effect.

For the compound `Cc1ccc([N+](=O)[O-])[c]2c1[O][Hg]2`, the Potency in test [1] is 2.13 µM (active); in test [2] it was 695 nM (active); in test [3] it was 2390 nM (active); in test [4] it was 3790 nM (active); in [6] it was 3010 nM (active); in test [7] it was 674 nM (active). In addition, the Potency was 3380 nM (active) in [8]; 2130 nM (active) in test [9]; 3010 nM (active) in [10]; 1510 nM (active) in test [11]; 3010 nM (active) in test [12]; 2390 nM (active) in [13]. For the same compound, the Potency in test [14] was 2680 nM (active); in test [15] it was 1900 nM (active). The Potency result in [5] and in test [16] was “inactive” in each case.

Turning to `C[C@]12C/C(=C/O)C(=O)C[C@@H]1CC[C@@H]1[C@@H]2CC[C@@]2(C)[C@H]1CC[C@]2(C)O`, the Potency in test [1] was 24.8 µM (active) and 19 µM (active); in [2], 90600 nM (active); in test [18] it was 34.7 µM (active) and 33.5 µM (active); in test [7], 49.4 µM (active) and inactive. The Potency result in [17], in [3], in test [4], in test [5], in test [6] and in test [8] was “inactive” each time. In addition, the Potency result in [9], in test [12], in [13], in test [14] and in test [16] was “inactive” throughout. The activity change, positive = activation in test [19] (at 42.5 µM (top of the series)) was -37.2% (inactive); in test [19] (at 92.4 µM (top of the series)), -61.4% (inactive). In addition, the max response in test [10] was -17.5% (inactive).

With `C[C@@H]1CC2=CC(=O)CC[C@@H]2[C@H]2CC[C@@]3(C)[C@@H](CC[C@]3(C)O)[C@@H]21`, the Potency result in test [1], in [2], in [17], in test [3], in test [5] and in test [6] was “inactive” each time. In addition, the Potency result in test [7], in test [9], in test [11], in test [12], in test [13] and in test [14] was “inactive” each time. Moreover, the Potency result in test [15] and in test [16] was “inactive” throughout. Moreover, the Potency in test [18] is 23.7 µM (active). The activity change, positive = activation in test [19] (setting [21]) is -28.8% [at 42.5 µM] (inactive).

For the compound `C[C@]12Cc3cn[nH]c3C[C@@H]1CC[C@@H]1[C@@H]2CC[C@@]2(C)[C@H]1CC[C@]2(C)O`, the Potency in test [1] was 8.49 µM (active). Also, the Potency result in test [2], in test [17], in [3], in [5], in test [6] and in test [7] was “inactive” each time. The Potency result in test [9], in [11], in test [12], in [13] and in [16] was “inactive” throughout. The activity change, positive = activation in [19] (setting [21]) was -42.2% [at 42.5 µM] (inactive).

Take `CCC[CH2][Sn]([CH2]CCC)([CH2]CCC)[O][Sn]([CH2]CCC)([CH2]CCC)[CH2]CCC`: the Potency in [1] is 0.479 µM (active); in [2] it was 278 nM (active); in test [17] it was 278 nM (active); in test [18] it was 0.377 µM (active); in test [3], 603 nM (active); in test [4], 170 nM (active). Moreover, the Potency in test [6] is 537 nM (active); in test [7], 302 nM (active); in [9], 956 nM (active); in test [10], 151 nM (active); in test [11], 427 nM (active); in test [12] it was 603 nM (active). Further, the Potency in test [13], in [14] and in test [15] was 537 nM (active) each time. Further, in test [19] (setting [21]), the activity change, positive = activation was -60.2% [at 8.39 µM] (inactive). Moreover, in [5], the cytotoxicity is 2.58% [at 6.97 µM] (inactive).

Turning to `CC(C)NCC(O)c1ccccc1Cl` (stereo not drawn), the Potency entry in test [1], in test [20], in test [17], in test [18], in [3] and in [4] was “inactive” each time. Besides, the Potency entry in [5], in [6], in test [7], in [8], in [9] and in test [11] was “inactive” throughout. The Potency result in [12], in [13], in test [15] and in [16] was “inactive” in each case. Also, in test [19] (setting [21]), the activity change, positive = activation is 0.518% [at 42.5 µM] (inactive). In test [10], the max response was 1.74% (inactive).

Source of the values: PubChem BioAssay (Tox21).
